Data on one sequence can be found in paper PMC7862700, “An all-to-all approach to the identification of sequence-specific readers for epigenetic DNA modifications on cytosine”.

Experiment in all cases: DAPPL (digital affinity profiling via proximity ligation, sequencing); 10 mM Tris-HCl pH 7.5, 50 mM NaCl, 1 mM DTT, 4% glycerol, room temperature, 30 min; GST-TFs on glutathione beads, 16-mer random dsDNA library, 0.1% formaldehyde crosslink after washing; high values mean tight binding
Conditions in all cases: protein: recombinant; tags: N-terminal GST; dsDNA, one strand shown

One experiment has as its target T1, ELK1 (Homo sapiens, UniProt P19419 1-428).
T1 sequence: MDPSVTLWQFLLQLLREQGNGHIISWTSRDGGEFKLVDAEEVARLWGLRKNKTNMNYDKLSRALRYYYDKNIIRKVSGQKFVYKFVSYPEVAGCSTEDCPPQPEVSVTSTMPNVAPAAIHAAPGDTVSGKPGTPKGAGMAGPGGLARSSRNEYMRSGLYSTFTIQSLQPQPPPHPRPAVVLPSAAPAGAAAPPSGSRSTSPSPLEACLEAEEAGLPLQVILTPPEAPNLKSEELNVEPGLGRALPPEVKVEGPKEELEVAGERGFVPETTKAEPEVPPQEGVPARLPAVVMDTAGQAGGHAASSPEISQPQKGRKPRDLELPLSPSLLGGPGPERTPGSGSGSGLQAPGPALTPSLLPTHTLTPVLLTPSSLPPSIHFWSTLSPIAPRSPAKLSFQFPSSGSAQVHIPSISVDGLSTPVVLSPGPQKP
The method, boiled down:
(§1)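 Binding signal is given per hexamer as its read frequency for a factor divided by its frequency in the tag-only sample. GST-fused human transcription factors were expressed in yeast, captured on glutathione beads, barcoded with DNA and pooled with that sample, then incubated with 200 nmole of a 16-mer random double-stranded DNA library in Tris/NaCl/DTT/glycerol buffer for 30 min at room temperature. The pools were then washed, crosslinked, proximity-ligated, amplified by PCR and sequenced on an Illumina NextSeq500.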

Another experiment addresses T2, GABPA (Homo sapiens, UniProt Q06546 1-454).
T2 sequence: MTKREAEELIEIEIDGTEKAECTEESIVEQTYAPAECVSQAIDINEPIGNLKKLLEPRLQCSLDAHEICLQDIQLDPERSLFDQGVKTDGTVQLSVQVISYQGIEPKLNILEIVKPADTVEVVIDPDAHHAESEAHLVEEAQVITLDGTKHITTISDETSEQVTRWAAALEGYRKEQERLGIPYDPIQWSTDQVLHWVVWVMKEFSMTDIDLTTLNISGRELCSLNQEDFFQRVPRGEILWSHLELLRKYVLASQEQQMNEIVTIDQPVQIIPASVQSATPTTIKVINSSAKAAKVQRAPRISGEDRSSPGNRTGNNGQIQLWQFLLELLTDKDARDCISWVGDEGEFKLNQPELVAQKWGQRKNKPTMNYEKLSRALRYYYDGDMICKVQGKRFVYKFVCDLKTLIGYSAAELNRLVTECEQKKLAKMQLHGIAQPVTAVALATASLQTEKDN
The procedure, abridged:
as §1

The target of another experiment is SPI1 (Homo sapiens, UniProt P17947 1-270). The procedure, abridged: as §1
For a further experiment, the target named is T3, ELK3 (Homo sapiens, UniProt P41970 1-407).
T3 sequence: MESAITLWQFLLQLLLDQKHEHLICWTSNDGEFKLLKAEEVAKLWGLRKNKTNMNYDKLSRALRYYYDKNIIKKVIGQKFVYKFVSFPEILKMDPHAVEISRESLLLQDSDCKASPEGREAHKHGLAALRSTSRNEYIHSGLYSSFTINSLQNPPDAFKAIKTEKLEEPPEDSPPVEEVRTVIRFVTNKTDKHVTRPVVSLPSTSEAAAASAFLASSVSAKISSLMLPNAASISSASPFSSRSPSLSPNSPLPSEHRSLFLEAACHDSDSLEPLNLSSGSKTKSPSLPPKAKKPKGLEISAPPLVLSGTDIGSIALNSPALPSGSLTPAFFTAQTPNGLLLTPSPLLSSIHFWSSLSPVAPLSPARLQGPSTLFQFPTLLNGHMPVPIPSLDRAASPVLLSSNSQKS
The method, boiled down:
as §1

The target of another experiment is T4, SPIC (Homo sapiens, UniProt Q8N5J4 1-248).
T4 sequence: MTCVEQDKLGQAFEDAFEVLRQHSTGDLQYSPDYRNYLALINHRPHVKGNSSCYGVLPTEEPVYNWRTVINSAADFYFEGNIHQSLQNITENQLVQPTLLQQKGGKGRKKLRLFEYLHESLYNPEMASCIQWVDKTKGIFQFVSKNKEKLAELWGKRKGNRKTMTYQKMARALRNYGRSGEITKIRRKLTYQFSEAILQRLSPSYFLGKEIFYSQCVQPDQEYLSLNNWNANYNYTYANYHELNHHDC
The procedure, abridged:
as §1

A further experiment deals with ELF4 (Homo sapiens, UniProt Q99607 1-663). The procedure, abridged: as §1
The next experiment concerns the target T5, ETV2 (Homo sapiens, UniProt O00321 1-342).
T5 sequence: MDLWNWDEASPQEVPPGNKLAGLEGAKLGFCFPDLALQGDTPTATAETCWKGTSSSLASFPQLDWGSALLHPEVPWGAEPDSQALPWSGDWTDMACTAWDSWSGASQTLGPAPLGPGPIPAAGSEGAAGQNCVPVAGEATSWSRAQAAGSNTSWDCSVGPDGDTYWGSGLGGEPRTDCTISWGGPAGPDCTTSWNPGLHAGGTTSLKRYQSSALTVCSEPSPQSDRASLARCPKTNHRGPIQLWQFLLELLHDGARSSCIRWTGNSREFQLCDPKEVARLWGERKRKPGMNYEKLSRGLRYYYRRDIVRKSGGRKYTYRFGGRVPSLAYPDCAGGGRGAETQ
The method, boiled down: as §1

For another experiment, the target named is ETV1 (Homo sapiens, UniProt P50549 1-477). The procedure, abridged:
as §1

The target in the next experiment is T6, ERF (Homo sapiens, UniProt P50548 1-548).
T6 sequence: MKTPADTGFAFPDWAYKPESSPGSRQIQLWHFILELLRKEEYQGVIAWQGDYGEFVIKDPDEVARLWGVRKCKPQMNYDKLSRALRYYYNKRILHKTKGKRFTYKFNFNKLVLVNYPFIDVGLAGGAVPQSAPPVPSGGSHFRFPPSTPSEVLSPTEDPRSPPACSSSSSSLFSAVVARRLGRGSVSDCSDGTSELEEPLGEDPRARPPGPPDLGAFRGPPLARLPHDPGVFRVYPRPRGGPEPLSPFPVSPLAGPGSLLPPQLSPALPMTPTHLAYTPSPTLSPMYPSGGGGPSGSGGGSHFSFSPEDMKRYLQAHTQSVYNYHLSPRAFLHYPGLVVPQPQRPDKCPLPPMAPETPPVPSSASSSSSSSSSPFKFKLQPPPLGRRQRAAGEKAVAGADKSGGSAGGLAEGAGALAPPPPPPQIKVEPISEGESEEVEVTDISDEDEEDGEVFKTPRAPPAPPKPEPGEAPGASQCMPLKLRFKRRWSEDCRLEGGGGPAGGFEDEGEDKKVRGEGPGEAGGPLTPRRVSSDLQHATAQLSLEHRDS
The method, boiled down:
as §1

The next experiment deals with T7, ETS2 (Homo sapiens, UniProt P15036 1-469).
T7 sequence: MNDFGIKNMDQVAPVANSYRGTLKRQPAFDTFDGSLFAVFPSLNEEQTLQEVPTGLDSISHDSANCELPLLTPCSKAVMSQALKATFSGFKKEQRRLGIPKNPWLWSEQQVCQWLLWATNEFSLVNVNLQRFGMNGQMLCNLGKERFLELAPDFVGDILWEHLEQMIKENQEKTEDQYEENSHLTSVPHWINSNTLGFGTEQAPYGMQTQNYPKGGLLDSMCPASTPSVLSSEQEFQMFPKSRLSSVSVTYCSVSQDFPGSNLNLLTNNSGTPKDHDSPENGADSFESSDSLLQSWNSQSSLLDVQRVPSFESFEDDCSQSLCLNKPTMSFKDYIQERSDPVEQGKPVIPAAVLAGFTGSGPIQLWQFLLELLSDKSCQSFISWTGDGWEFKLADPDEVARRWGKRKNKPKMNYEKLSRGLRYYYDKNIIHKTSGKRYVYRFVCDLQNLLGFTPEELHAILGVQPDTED
The procedure, abridged: as §1

In another experiment the target is T8, ETV7 (Homo sapiens, UniProt Q9Y603 1-341).
T8 sequence: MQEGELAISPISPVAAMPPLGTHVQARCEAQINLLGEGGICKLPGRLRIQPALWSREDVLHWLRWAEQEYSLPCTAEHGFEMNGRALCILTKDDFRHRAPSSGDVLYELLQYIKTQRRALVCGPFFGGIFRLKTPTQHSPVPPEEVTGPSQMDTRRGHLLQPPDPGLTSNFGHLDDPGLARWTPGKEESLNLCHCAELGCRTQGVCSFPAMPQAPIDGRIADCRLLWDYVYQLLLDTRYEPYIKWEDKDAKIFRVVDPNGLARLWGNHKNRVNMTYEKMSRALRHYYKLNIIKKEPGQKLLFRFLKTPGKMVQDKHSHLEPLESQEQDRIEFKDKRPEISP
The method, boiled down: as §1

Another experiment addresses T9, ELF5 (Homo sapiens, UniProt Q9UKW6-2 1-255).
T9 sequence: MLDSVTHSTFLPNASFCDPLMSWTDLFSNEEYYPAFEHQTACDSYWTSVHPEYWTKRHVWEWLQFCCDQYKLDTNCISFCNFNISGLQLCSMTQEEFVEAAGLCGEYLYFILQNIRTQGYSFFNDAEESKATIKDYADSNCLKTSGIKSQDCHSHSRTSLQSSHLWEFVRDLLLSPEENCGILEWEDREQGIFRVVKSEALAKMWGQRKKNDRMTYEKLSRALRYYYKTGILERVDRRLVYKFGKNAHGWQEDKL
The procedure, abridged:
as §1

The target of the next experiment is T10, ETV3 (Homo sapiens, UniProt P41162-2 1-143).
T10 sequence: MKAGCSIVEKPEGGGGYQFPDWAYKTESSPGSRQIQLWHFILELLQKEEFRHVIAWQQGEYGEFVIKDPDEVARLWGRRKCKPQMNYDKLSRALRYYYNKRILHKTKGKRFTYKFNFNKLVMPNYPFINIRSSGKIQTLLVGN
The method, boiled down:
as §1

Sequence of ETV1 (P50549 whole entry): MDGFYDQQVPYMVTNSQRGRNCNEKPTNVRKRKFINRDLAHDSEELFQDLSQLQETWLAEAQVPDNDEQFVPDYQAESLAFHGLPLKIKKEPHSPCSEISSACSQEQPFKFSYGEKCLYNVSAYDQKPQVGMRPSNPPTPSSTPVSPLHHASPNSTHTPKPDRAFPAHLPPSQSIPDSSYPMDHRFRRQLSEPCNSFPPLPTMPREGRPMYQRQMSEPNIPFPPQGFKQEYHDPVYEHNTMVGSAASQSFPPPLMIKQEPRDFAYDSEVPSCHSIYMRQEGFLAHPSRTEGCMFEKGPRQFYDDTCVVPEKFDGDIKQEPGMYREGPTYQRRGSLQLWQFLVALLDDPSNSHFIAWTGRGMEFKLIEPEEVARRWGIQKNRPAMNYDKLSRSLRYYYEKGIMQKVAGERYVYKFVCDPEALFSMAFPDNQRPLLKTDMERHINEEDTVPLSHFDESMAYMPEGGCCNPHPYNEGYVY
Sequence of ELF4 (Q99607 whole entry): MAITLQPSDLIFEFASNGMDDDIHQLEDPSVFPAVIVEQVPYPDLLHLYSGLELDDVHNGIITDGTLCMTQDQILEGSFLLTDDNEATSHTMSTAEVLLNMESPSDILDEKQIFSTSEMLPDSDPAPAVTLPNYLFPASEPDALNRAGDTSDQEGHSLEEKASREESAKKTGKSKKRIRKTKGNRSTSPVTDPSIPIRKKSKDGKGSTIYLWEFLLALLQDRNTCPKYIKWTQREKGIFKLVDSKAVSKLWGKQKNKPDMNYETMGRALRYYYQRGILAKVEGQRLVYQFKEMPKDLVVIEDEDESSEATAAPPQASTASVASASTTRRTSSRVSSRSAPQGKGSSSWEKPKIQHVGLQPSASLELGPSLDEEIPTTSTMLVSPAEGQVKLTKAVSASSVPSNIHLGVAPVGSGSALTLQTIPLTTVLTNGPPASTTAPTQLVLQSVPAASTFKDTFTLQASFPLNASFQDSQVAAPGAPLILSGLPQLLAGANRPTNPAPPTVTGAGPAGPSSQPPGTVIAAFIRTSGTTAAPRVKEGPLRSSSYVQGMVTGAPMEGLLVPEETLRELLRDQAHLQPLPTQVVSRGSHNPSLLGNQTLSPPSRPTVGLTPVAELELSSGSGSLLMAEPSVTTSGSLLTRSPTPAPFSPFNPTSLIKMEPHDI

Consider ACCTGT, for which the binding signal is 1.05 fold enrichment (6-mer frequency, TF over GST control) with ELK1; 1 fold enrichment (6-mer frequency, TF over GST control) in the experiment with GABPA; 1.01 fold enrichment (6-mer frequency, TF over GST control) in the experiment with SPI1; 1.12 fold enrichment (6-mer frequency, TF over GST control) in the experiment with ELK3; 1.06 fold enrichment (6-mer frequency, TF over GST control) with SPIC; 1.06 fold enrichment (6-mer frequency, TF over GST control) with ELF4. Besides, the binding signal was 1.04 fold enrichment (6-mer frequency, TF over GST control) with ETV2; 1.02 fold enrichment (6-mer frequency, TF over GST control) in the experiment with ETV1; 1.08 fold enrichment (6-mer frequency, TF over GST control) with ERF; 1.04 fold enrichment (6-mer frequency, TF over GST control) with ETS2; 1.07 fold enrichment (6-mer frequency, TF over GST control) with ETV7; 1.04 fold enrichment (6-mer frequency, TF over GST control) with ELF5. For the same sequence, the binding signal with ETV3 was 1.13 fold enrichment (6-mer frequency, TF over GST control).
